Assay outcomes: PubChem BioAssay, National Center for Advancing Translational Sciences (NCATS)
Coupling enz: coupling enzyme interference in Giardia aldolase counter-screen. coupling enzyme system counterscreen, AmpLite Red fluorescence. activity change, negative = inhibition, % at 58.2 µM, hits read low. 290,000 compounds, 0.67% hits; in the data active = activity change below about -30%
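Counterscreen of the coupled detection system alone, without aldolase: glyceraldehyde-3-phosphate coupling enzymes plus AmpLite Red readout. Compounds at 57.5 uM final, 10 min RT preincubation, 20 min RT reaction, fluorescence 525/598 nm.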
RORg inh: inhibitors of mouse ROR gamma transcriptional activity. P51450. Drosophila S2 Gal4-RORgamma UAS-luciferase reporter, 20 h. Potency, µM (highest dose often 53.6 µM), for the others: top-dose activity change, negative = inhibition, most hits filed as inhibitors. 310,000 compounds, 5.4% hits. AID 2551; also: potency is read from the fitted curve at half-maximal effect; nearly all actives have a fitted effect of over 60% in size
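Luciferase reporter read in Schneider cells carrying Gal4-RORγ (mouse) and UAS-Photinus luciferase; cells given compound 1 h before 700 uM copper sulfate induction, then incubated 20 h at ambient temperature.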
rTrxR1 inhibitor: rat TrxR1 inhibition. 390,000 compounds, 1% hits. AID 588453. O89049. Potency, µM (titrated, usually from 114 µM), for the others: top-dose activity change, negative = inhibition, most hits filed as inhibitors. recombinant rTrxR1, NADPH fluorescence consumption, selenite substrate; also: potency is read from the fitted curve at half-maximal effect; nearly all actives have a fitted effect of over 65% in size
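Rat TrxR1 (90 nM in the dispensed reagent) was pre-reduced with 400 uM NADPH for 5 min at room temperature, then incubated with compound for 15 min. After 400 uM selenite was added, NADPH fluorescence (Ex 340/Em 450 nm) was followed for 8 min.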
GALK inhibitor: galactokinase (human) inhibition; Purified GALK, Kinase-Glo residual ATP luminescence; 270,000 compounds, 0.007% hits; Potency, µM (doses to about 57.5 µM), inactives show at the highest dose activity change, negative = inhibition, actives largely listed as inhibitors; also: potency is read from the fitted curve at half-maximal effect
Target sequence (P51570 whole entry, looked up): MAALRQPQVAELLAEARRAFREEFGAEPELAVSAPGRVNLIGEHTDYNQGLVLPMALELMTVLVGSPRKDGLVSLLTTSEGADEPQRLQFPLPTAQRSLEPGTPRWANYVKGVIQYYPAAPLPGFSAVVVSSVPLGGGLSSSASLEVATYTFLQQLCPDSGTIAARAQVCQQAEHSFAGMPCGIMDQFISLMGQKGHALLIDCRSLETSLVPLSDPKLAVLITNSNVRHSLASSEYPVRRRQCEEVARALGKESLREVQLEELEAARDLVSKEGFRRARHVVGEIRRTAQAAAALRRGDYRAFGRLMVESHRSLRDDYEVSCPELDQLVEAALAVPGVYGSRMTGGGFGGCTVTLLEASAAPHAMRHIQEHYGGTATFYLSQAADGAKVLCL
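Galactose (100 uM) and ATP (35 uM) were turned over by 5 nM GALK for 1 h at RT. Kinase-Glo Plus then converted the remaining ATP into a luminescent signal.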
Gal4-VP16 FLuc: Gal4-VP16 reporter inhibition counter-screen; Drosophila S2 Gal4-VP16 UAS-luciferase, luminescence, 20 h; Potency, µM (doses to about 53.6 µM), for the others: top-dose activity, negative = inhibition, usual class: inhibitors; 310,000 compounds, 3.5% hits; AID 2546;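 also: Gal4-VP16 expression switched on by copper sulfate through the metallothionein promoter; potency is read from the fitted curve at half-maximal effect; nearly all actives have a fitted effect of over 50% in size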
TrxR1 substrate: is turned over as a substrate by rat TrxR1. 390,000 compounds, 0.01% hits. O89049. purified TrxR1 substrate turnover, NADPH consumption readout. Potency, µM (highest dose often 114 µM), without a hit: top-dose activity change, negative = substrate turnover; also: potency is read from the fitted curve at half-maximal effect; nearly all actives have a fitted effect of over 50% in size
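Rat TrxR1, dispensed at 90 nM, was prereduced with 400 uM NADPH (final) for 5 min at ~22 deg C, then incubated with compound 15 min before 400 uM selenite. A first-read NADPH fluorescence drop versus no-compound background flagged substrates.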
* = called active by the depositor; ? = inconclusive; . = not tested or not shown; [ ] = remark or other dose. Hits are enriched below; roughly 5.9% of the tested compounds scored in any of these assays. Unless noted, calls follow the shape of the dose curve; as a rule, active = well fitted curve in the direction sought with a large enough effect; inconclusive = small, poorly fitted or top-dose-only effect, or another doubt; inactive = no such curve, though single readings can be large; an effect the other way counts as inactive or inconclusive. % is scaled to controls: 0 for no effect and ±100 for the full control effect.

SMILES	Coupling enz	RORg inh	rTrxR1 inhibitor	GALK inhibitor	Gal4-VP16 FLuc	TrxR1 substrate
N/C(=N\c1nc2ccccc2o1)NC(=O)c1ccc(F)cc1	4	2.5µM*	13%	-1%	5.6µM*	1%
Cc1cc(C)n(CC(=O)N2c3ccccc3Sc3ccccc32)n1	2	7.1µM*	-10%	-1%	-30%	3%
O=C(Nc1nc2c(F)cc(F)cc2s1)c1ccccn1	-6	0.22µM*	19%[57.1 µM]	2%	2µM*	9%[57.1 µM]
Cc1ccc2oc(-c3cccc(NC(=O)COc4ccc(Cl)cc4C)c3C)nc2c1	.	.	13%	.	.	4%
CCOc1cccc(-c2c(C(=O)N/N=C/c3ccncc3)nnn2-c2nonc2N)c1	.	-13%	3%	1%	-11%	-4%
CN(NC(=S)Nc1ccc(OC(F)F)cc1)C(=S)Nc1ccc(OC(F)F)cc1	2	-29%	12%[57.1 µM]	-1%	13µM*	-20%[57.1 µM]
Cc1ccc(C(=O)Nc2nnc(C)s2)cc1	2	10µM*	-11%[57.1 µM]	0%	-18%	-4%[57.1 µM]
Cc1ccc(/C=N/NC(=O)c2ccc(C(=O)N/N=C/c3ccc(C)s3)o2)s1	-1	8.9µM*	10%	2%	-21%	34%
Cc1nn(C)c(C(=O)NC(=S)Nc2ccccc2O)c1Cl	.	2µM*	11%	-8%	3.2µM*	-4%
C=CCn1c(COc2ccc(Cl)cc2)nnc1SCC(=O)N/N=C/c1cccc(O)c1	1	22%	14%[57.1 µM]	0%	-11%	7%[57.1 µM]
CN(C)c1ccc(N/C=C/C(=O)c2ccccc2)cc1	-21	5.6µM*	8%	11%	10µM*	1%
CC(=O)c1ccc(NC(=O)C(C)Sc2nnc(-c3ccncc3)n2C2CC2)cc1 (stereo unspecified)	.	.	-6%[57.1 µM]	.	.	7%[57.1 µM]
O=[N+]([O-])c1ccc(O)c(C=Nc2cccc3ccccc23)c1	-10	-25%	-29%	4%	-12%	59%
O=C1CC(=O)Nc2cc(S(=O)(=O)N3CCOc4ccccc43)ccc2N1	-6	6%	9%[57.1 µM]	.	0%	-4%[57.1 µM]
CCOc1ccc(C(=O)N2CCCCCC2)cc1	3	22%	13%[57.1 µM]	0%	19%	7%[57.1 µM]
COc1cc2oc(=O)c(Br)c(C)c2c(OC)c1OC	0	-21%	-2%[57.1 µM]	5%	-1%	1%[57.1 µM]
CC1=CC(C)(C)Nc2ccc(OC(=O)CN3C(=O)c4cccc5cccc(c45)C3=O)cc21	-54*	-38%	8.9µM*	1%	-20%	9%
O=c1[nH]c2ccc(NC(=S)NCc3ccccc3)cc2[nH]1	2	5%	-2%	0%	0%	-1%
COc1ccc(-c2c(C)nn3c(-c4ccccc4)cc(-c4ccccc4)nc23)cc1	.	.	11%	.	.	10%
CC1(C)CC(=O)C2=C(C1)OC1=C(C(=O)CC(C)(C)C1)C2c1ccc(O)cc1O	3	3.2µM*	3.5µM*	0%	6.3µM*	1%
COc1ccccc1NS(=O)(=O)c1ccc(C)c(C(=O)Nc2ccc(S(=O)(=O)Nc3onc(C)c3C)cc2)c1	.	.	18%	.	.	3%
Cc1ccc(C(=O)NCCn2cc(SCC(=O)N3CCOCC3)c3ccccc32)cc1	4	13µM*	6%[57.1 µM]	0%	-1%	-5%[57.1 µM]
CC(/C=N/n1c(-c2ccccc2)n[nH]c1=S)=C\c1ccco1	2	?	?	0%	7.1µM*	-14%
O=C(CCl)Nc1c2c(nn1-c1ccccc1)CSC2	0	?	13µM*	-2%	?	-3%
Cc1cc(C)c(S(=O)(=O)Nc2ccc(-c3ccc(N4CCCCCC4)nn3)cc2)cc1C	.	.	25%[57.1 µM]	.	.	-4%[57.1 µM]
SMILES	Coupling enz	RORg inh	rTrxR1 inhibitor	GALK inhibitor	Gal4-VP16 FLuc	TrxR1 substrate
CCC(C)CCN1C(N(C)C)=NC[C@@H]1CC(C)C (stereo partly specified)	.	.	13%	.	.	2%
Cc1nnc(SCC(=O)Nc2nnc(SCc3cccc(Br)c3)s2)s1	9	-1%	-13%	1%	-5%	-3%
C=C(C)CSc1nnc(CCCCCNC(=O)OC(C)(C)C)o1	-1	26%	19%	0%	-5%	-4%
N#CC1=C(N)C(C#N)(C#N)C(c2ccc[nH]2)C2CCCC=C12 (stereo unspecified)	-17	?	11µM*	0%	2%	6%
Cc1ccccc1NC(=S)Nc1cccc2cnccc12	-52*	10µM*	-20%[57.1 µM]	1%	-11%	10%[57.1 µM]
Cc1ccc(C(=O)O/N=C(\N)c2ccccn2)cc1	0	8.9µM*	17%	?	13µM*	7%
CCCC(=O)Nc1nnc(S(=O)(=O)N(C)c2ccccc2)s1	.	.	-16%	.	.	2%
CC1=C(C(=O)Nc2cccnc2)C(c2cccc(F)c2)n2nc(SCc3ccccc3)nc2N1 (stereo unspecified)	.	.	15%	.	.	4%[2.29 µM]
CC(C)CNC(=O)C(=O)Nc1c2c(nn1-c1ccc(Cl)cc1)CSC2	.	.	1%[57.1 µM]	.	.	-2%[57.1 µM]
Cc1sc2nc(COC(=O)c3ccc(N4CCCC4)c([N+](=O)[O-])c3)[nH]c(=O)c2c1C	5	-7%	-19%	-1%	-22%	-12%
C=CCNC(=O)c1ccccc1NC(=O)c1ccccc1	1	18%	-1%	-2%	-5%	13%
CCSc1ncc(Cl)c(C(=O)N2CCN(c3ccc(OC)cc3)CC2)n1	.	.	1%	.	.	-5%
Cc1ccc(S(=O)(=O)N2CCCC2C(=O)OCc2ccco2)cc1 (stereo unspecified)	-1	-10%	7.9µM*	0%	-25%	10%
O=C(N/N=C/c1sc(N2CCOCC2)nc1-c1ccccc1)c1ccccc1Cl	0	0%	7%[57.1 µM]	2%	-7%	-3%[57.1 µM]
C/C(=N/NC(=O)c1ccc(Cl)cc1Cl)c1cccnc1	0	28%	12%	8%	1%	-1%
COCCn1c(C)cc(C(=O)Cn2nc(C(=O)O)c3ccccc3c2=O)c1C	3	5.6µM*	11%	17%	?	0%
O=S(=O)(/N=C/c1c(O)ccc2ccccc12)c1cccs1	-50*	?	.	0%	-19%	.
CCCOc1ccc(NC(=O)C2CC(=O)N/C(=N/N=C(C)/C=C/c3ccc(N(C)C)cc3)S2)cc1 (stereo unspecified)	-5	2.8µM*	?	1%	3.2µM*	-12%
COC(=O)c1ccc(C2c3c(-c4ccccc4O)n[nH]c3C(=O)N2Cc2ccncc2)cc1 (stereo unspecified)	.	.	16%	.	.	-6%
Cc1cc(C)nc(Nc2cccc3ccccc23)n1	-1	.	18%	4%	.	1%
CCOC(=O)N1CCN(C(=S)NC(=O)c2ccnn2C)CC1	0	?	-14%[57.1 µM]	1%	32µM*	4%[57.1 µM]
COc1ccc(Oc2ncc3nc(-c4ccccc4)c(=O)n(CCC#N)c3n2)cc1	-1	27%	.	.	8%	.
O=[N+]([O-])c1ccccc1/C=C/C=N/n1c(-c2cc(-c3ccccc3)n[nH]2)n[nH]c1=S	5	?	0%[11.4 µM]	4%	-19%	-5%[11.4 µM]
Cc1ccc(S(=O)(=O)N2CCC(C(=O)OCCOc3ccccc3)CC2)cc1C	.	.	-1%	.	.	-16%
Cc1[nH]n(-c2ccccc2)c(=O)c1/C=N/N1CCOCC1	-4	-7%	10%	0%	-10%	0%
